Coupling enz – coupling enzyme interference in Giardia aldolase counter-screen | coupling enzyme system counterscreen, AmpLite Red fluorescence | activity change, negative = inhibition, % at 58.2 µM, hits read low | 290,000 compounds, 0.67% hits | AID 2472; in the data active = activity change below about -30%
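Fluorescence at 525 nm excitation and 598 nm emission measured inhibition of the coupled detection system without aldolase. Compounds (at 57.5 uM final) were preincubated 10 min at room temperature with coupling enzyme reagent before a 20 min substrate/AmpLite Red step.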
ELG1 repair inh – blocks ELG1-dependent DNA repair in HEK293T cells; HEK293T ELG1-luciferase reporter, luminescence, 16 h; DNA damage induced by 5-fluorouridine; Potency, µM (highest dose often 46.1 µM), for inactives: top-dose activity change, negative = inhibition, actives largely listed as inhibitors; 330,000 compounds, 2.3% hits; AID 504467; note: potency is the fitted concentration of half-maximal effect; nearly all actives have a fitted effect of over 55% in size
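Step one: seed 2,000 cells per well. Step two: pin-transfer compound or DMSO alongside 5-fluorouridine. Step three: incubate 16 hr, 37 °C, 5% CO2. Step four: add ONE-Glo, wait 30 min, read luminescence.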
Giardia killer – kills Giardia lamblia. 340,000 compounds, 0.15% hits. activity change, % at 7.66 µM, hits read low. Giardia lamblia trophozoite viability; in the data active = activity change below about -80%; inconclusive = between about -30% and that limit;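 note: parasites exposed to compound for two days anaerobically before the ATP read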
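Compounds were tested on trophozoites seeded at 100 cells/well and held 48 hrs at 37 deg C anaerobically. An ATP-based luminescent kit measured the remaining live cells.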
Sfp inh – blocks B. subtilis Sfp PPTase activity | Potency, µM, inactives show largest response in the series, negative = inhibition, most hits filed as inhibitors | 310,000 compounds, 3.5% hits | Biochemical Sfp PPTase activity, qHTS | AID 1490 | Q9F4F7;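 note: the enzyme is Sfp with the accession as filed and its product quenches rhodamine fluorescence; potency is the fitted concentration of half-maximal effect; 0% = enzyme reaction without inhibitor and -100% = no enzyme wells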
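Sfp 15 nM + cpd, 15 min RT; start w/ rhodamine-CoA 5 uM, BHQ-2-YbbR 12.5 uM (final); 50 mM Hepes pH 7.6, 10 mM MgCl2, 0.01% NP-40, 0.01% BSA; read 525/598 nm at 0 and 30 min.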
* = called active by the depositor; ? = inconclusive; nt = not tested or not shown. Rows were chosen to be rich in hits. Some 5.5% of all compounds tested hit in one or more screens of this group. Unless noted, calls come from the whole dose curve; as a rule, active = well fitted curve in the direction sought with a large enough effect; inconclusive = small, poorly fitted or top-dose-only effect, or another doubt; inactive = no such curve, though single readings can be large; an effect the other way counts as inactive or inconclusive. Unless noted, % is set by controls: 0 for no effect and ±100 for the full control effect.

SMILES	Coupling enz	ELG1 repair inh	Giardia killer	Sfp inh
COCCCCC(=NOCCN)c1ccc(C(F)(F)F)cc1	3	nt	nt	3%
COc1cc(/C=C/C(=O)OCC(=O)N2CCN(S(=O)(=O)c3ccc(C)cc3C)CC2)ccc1O	-1	21µM*	-3	-3%
Cn1cc(C(=O)N2CCN(c3cccc(Cl)c3)CC2)c(=O)c2cc(S(=O)(=O)N3CCOCC3)ccc21	2	20%	19	6%
COc1ccc(OCc2cc(C(=O)N3CCCC(O)C3)no2)c2ccccc12 (stereo not given)	nt	?	-11	-2%
O=C(c1ccncc1)N1CCC2(CC1)CCN(c1ccccc1)CC2	4	nt	nt	-2%
Cn1ccsc1=NC(=O)c1ccc(OC(F)(F)F)cc1	3	?	-21	12%
NC(=O)c1sc(=S)n2c1[nH]c(=O)c1sccc12	5	5%	4	40µM*
COc1cc2cc(CN(Cc3cccnc3)C(=O)NCc3ccccc3)c(=O)[nH]c2cc1OC	-3	?	18	8%
O=C(CSc1nnc(Cc2cccs2)n1CCc1ccccc1)N1CCCc2ccccc21	-1	21µM*	0	-28%
O=C1C(=O)c2c(C(=O)c3ccccc3)coc2-c2ccccc21	-80*	?	-5	56µM*
N#C/C(=C\c1ccc(OC(=O)c2ccccn2)cc1)C(N)=O	-7	?	24	50µM*
Cn1c(SCC(=O)NCCc2ccccc2)ncc(C(=O)Nc2ccccc2)c1=O	nt	?	-6	nt
COc1ccc(C(=O)/C(C#N)=N/Nc2ccc([N+](=O)[O-])cc2)cc1	0	1.3µM*	?	-4%
COCCn1c(=O)cnc2cnc(Oc3ccc(OC)cc3)nc21	-10	nt	nt	-12%
CC1CCCC(C)N1C(=O)/C=C/c1ccc(S(=O)(=O)N2CCOCC2)cc1 (stereo not given)	nt	13µM*	-4	nt
O=C(NCCCN1CCOCC1)c1cc2c([nH]c3ccccc32)c(-c2cccc(Br)c2)n1	-1	1.6µM*	25	-20%
CNc1nc(-c2c(C)noc2C)nc2ccccc12	1	nt	nt	4%
CCc1ccccc1NC(=O)NNC(=O)CCc1ccc(OC)cc1	-2	8%	-16	26%
COc1cc(C(=O)N2CCN(S(=O)(=O)c3ccc(C)cc3C)CC2)ccc1OCC(=O)N1CCOCC1	nt	2.3µM*	-5	nt
CC(/C=C/c1ccco1)=N\NC(=O)c1cccc(Cl)c1	-2	18%	-18	?
Nc1cc2c(cc1Cl)-c1ccc(Cl)cc1C2	nt	nt	-7	nt
O=C(CCCOc1ccc(Cl)cc1Cl)N/N=C/c1ccccc1	-48*	9%	7	8%
O=C(Oc1ccc(C(=S)N2CCOCC2)cc1)c1cccc(Cl)c1	1	-8%	20	40µM*
COc1ccc(-n2nc3cc(N)c(Br)cc3n2)cc1	-2	?	-11	-6%
Cc1cc(C(=O)N/N=C\c2cc(C(C)(C)C)c(O)c(C(C)(C)C)c2)n[nH]1	1	-19%	-10	-6%
SMILES	Coupling enz	ELG1 repair inh	Giardia killer	Sfp inh
Cc1ccc([N+](=O)[O-])cc1S(=O)(=O)Nc1ccc(C(=O)NCC2CCCO2)cc1 (stereo not given)	nt	-20%	13	nt
Oc1c(C=Nc2ccccc2)sc2ccccc12	0	4%	-15	20%
Cc1cc(C)c2[nH]c(=O)c(CN(Cc3cccs3)C(=S)NCc3ccco3)cc2c1	-1	21µM*	8	7%
O=C1N(Cc2cccc(Cl)c2)C[C@@H]2C[C@@H](c3ccccn3)N3CCC[C@@]123	2	4%	11	50µM*
O=C(NC(=S)Nc1ccc(CN2CCCCC2)cc1)c1cccc(OCc2ccccc2)c1	2	?	19	79µM*
COc1ccc(NC(=O)c2cccs2)cn1	0	?	?	11%
COc1ccc(-n2cnnc2SCC(=O)Nc2cc(C(C)(C)C)nn2-c2ccccc2)cc1	-1	21µM*	-1	17%
Cc1ccc(Cl)cc1NC1=C/C(=N\S(=O)(=O)c2cccs2)c2ccccc2C1=O	-46*	5.2µM*	2	-4%
COC(=O)CC1C(=O)NCCN1C(=O)c1sc2ccccc2c1Cl (stereo not given)	3	2%	26	4%
COCC(C)N=C1NN=C(c2cc(C)n(Cc3ccccc3Cl)c2C)CS1 (stereo not given)	1	?	9	-20%
COc1ccc(-n2nc(C(=O)NCC(=O)Nc3cccc(Cl)c3)c3ccccc3c2=O)cc1OC	6	?	-1	56µM*
O=C(/N=C1\NC(=O)C(F)(C(F)(F)F)S1)NC1CCCCC1 (stereo not given)	6	0%	8	13µM*
CCOC(=O)C1=C(C)NC(SCC(=O)Nc2nc(C)cs2)=C(C#N)C1c1cccs1 (stereo not given)	-1	21µM*	nt	?
COc1ccc(/C=C2\Sc3ccc(C(=O)NCCCN4CCCC4)cc3N(C)C2=O)cc1OC	-4	5%	-29	-12%
O=[N+]([O-])c1ccccc1C1Nc2cccc3cccc(c23)N1	-12	5%	?	8.9µM*
COc1ccccc1C(=O)Nc1nc2ccccc2[nH]1	-7	?	-84*	0%
COC(=O)c1c(NC(=O)CCc2ccc(C)o2)sc(C)c1C	1	5%	2	20µM*
COc1ccc(-c2cn(Cc3ccc(C(N)=O)cc3)c(-c3ccncc3)n2)cc1	nt	?	-8	nt
COc1cc(/C=C/[N+](=O)[O-])ccc1OCc1cccc(C(=O)O)c1	7	?	2	14µM*
N#Cc1ccc(OCC(=O)N2CCN(S(=O)(=O)c3cccc(Cl)c3)CC2)cc1	nt	-8%	-8	nt
NC(=O)c1cc2ccc(O)cc2oc1=NCc1ccccc1	1	9.2µM*	-9	2%
Cc1nnc(N/N=C/c2ccco2)n1N	-42*	1%	22	-15%
CC(=O)N1CCc2cc(S(=O)(=O)CCC(=O)NCc3ccc(F)cc3)ccc21	nt	-3%	2	6%
COc1ccc([C@H]2Cc3cccc(O)c3C(=O)O2)cc1O	nt	19%	3	nt
CCOC(=O)/C=C1/N(C)c2ccccc2C1(C)C	0	10%	-21	4%
Cn1nc(C(C)(C)C)cc1C(=O)NNC(=O)c1ccc(C(F)(F)F)cc1	5	7.3µM*	11	23%
COCCn1c(C)cc(C(=O)CSc2nc3nc(C)cc(C)n3n2)c1C	4	-3%	-3	-5%
COc1ccccc1Nc1cc(C(=O)N2CCc3ccccc3C2)c2ccccc2n1	-1	?	nt	9%
Cc1cc(C)c(S(=O)(=O)/N=C2/C=C(SCC(=O)O)C(=O)c3ccccc32)cc1C	-46*	?	-10	22µM*
CN1CC(=O)N(CC(=O)NCCc2ccc(F)cc2)c2ccccc2C1=O	1	-2%	-10	7%

High-throughput results (PubChem)
